Laboratory results published in PubChem BioAssay AID597 (National Center for Advancing Translational Sciences (NCATS), 2007).
The campaign covered roughly 68,000 compounds. About 60 (0.09%) were called active. Calls follow the shape of the dose curve; as a rule, active = well fitted curve in the direction sought with a large enough effect; inconclusive = small, poorly fitted or top-dose-only effect; inactive = flat fitted curve, though single readings scatter. Not all results are given here.

experiment: qHTS Assay for Epigenetic Modulators; settings: mouse C127i GFP locus derepression, cytometry, 30 h; series mostly up to 46.1 µM; GFP derepression (activation): at the top concentration; also: % of control where 0% means no effect
Text: NIH Molecular Libraries Screening Centers Network [MLSCN] NIH Chemical Genomics Center [NCGC] MLSCN Grant: 1 X01 MH079860-01 Assay Provider: Elisabeth D. Martinez, University of Texas SW Medical Center NCGC Assay Overview: The Locus Derepression assay detects the derepression of a GFP reporter that is stably integrated in a region of the genome of murine c127i mammary cells that is presumably silenced. GFP transcription in this construct is controlled by a CMV promoter, which normally is strong and constitutively active. However, this line was selected for lack of constitutive expression of the GFP protein. GFP production can be induced by incubating the cells with histone deacetylase or DNA methyltransferase inhibitors. Compounds that cause derepression of the locus to express GFP are identified by enumerating GFP positive cells using a laser-scanning microplate cytometer. For further details of this screen and follow-up characterization, see R.L. Johnson, W. Huang, A. Jadhav, C.P. Austin, J. Inglese, E.D. Martinez, A Quantitative High-Throughput Screen Identifies Potential Epigenetic Modulators of Gene Expression, Analytical Biochemistry (2008) 375(2):237-48.
NCGC Assay Protocol Summary: Two hundred and fifty cells in 5 uL per well were dispensed into black, clear-bottom 1536-well plates. Twenty-three nL compound was transferred to the assay plate and cells were incubated 30 hours at 37 C. Medium was removed, cells were washed two times with PBS, and GFP-positive cells were enumerated as fluorescent objects between the sizes of 20 to 120 um width and depth using an Acumen Explorer. Keywords: NIH Roadmap, MLSCN, MLI, MLSMR, qHTS, NCGC, qHTS, HDAC, DNMT, HAT, DNA methyltransferases, histone acetyl transferases, histone deacetylases

GFP derepression (activation), inactive:
COc1ccc(CNC(=O)C2CCN(S(=O)(=O)N3CCOCC3)CC2)cc1 4.7%
COc1ccc(C(CC(=O)O)NC(=O)Cc2ccccc2)cc1 (stereo not drawn) 0.9%
COC(=O)c1ccc(N(CC(=O)NC2CCCC2)C(=O)CNC(=O)c2ccco2)cc1 -1.3%
COc1ccc2[nH]c3c(=O)n(Cc4ccco4)cnc3c2c1 0.4%
CCCSc1nc2c(c(=O)n(C)c(=O)n2C)n1Cc1ccc(C)cc1 4.3%
O=C(CN1CCN(C(=O)c2cccc(F)c2)CC1)Nc1ccccc1F 2.3%
Cc1cc(N(C)C)cc(C)[n+]1[O-] -2.2%
O=C(c1cccc(F)c1)N1CCC2(CCCN(Cc3ccncc3)C2)CC1 0% [at 9.22 µM]
O=c1[nH]c(=O)n([C@H]2C[C@H](O)[C@H](CO)O2)cc1Br 0%
Cc1cccc(NC(=O)CSc2nc3c(c(=O)[nH]2)CCC3)c1C 0%
Cc1nn(-c2ccccc2)c2[nH]c(C(F)(F)F)cc(=O)c12 -2.9%
COC(=O)c1cc(C(=O)OC)cc(N2C(=O)CC(N3CCN(c4ccccc4)CC3)C2=O)c1 (stereo not drawn) 5.1%
CSCCC(NS(=O)(=O)/C=C/c1ccccc1)C(=O)N1CCC(C)CC1 (stereo not drawn) -1.5%
C=CCc1cccc2cc(C(=O)OCC)c(=O)oc12 0.1%
COC(=O)c1ccc(CSc2ccccc2C)o1 2.1%
CCN(c1ccccc1)S(=O)(=O)c1cccc(C(=O)O)c1 1.2%
COCCn1c(=O)c(-c2cccs2)nc2cnc(N3CCN(C)CC3)nc21 -2.7% [at 9.22 µM]
CN(Cc1ccco1)c1ncncc1-c1ccoc1 3.4% [at 9.22 µM]
CN/C(=C\[N+](=O)[O-])NCCSCc1csc(CN(C)C)n1 0% [at 20.6 µM]
Cc1cccc(Cn2c(N3CCN(c4ccccc4)CC3)nc3c2c(=O)n(C)c(=O)n3C)c1 0%
O=C(c1ccc(=O)[nH]c1)N(Cc1ccco1)C1(C(=O)NC2CCCCC2)CCCCC1 -2.2%
CCCCC(CC)C(=O)Nc1ccc(Cl)cn1 (stereo not drawn) -1.7%
O=C(Nc1ccccc1)N[C@H]1C[C@H](C(=O)O)Nc2cc(Cl)cc(Cl)c21 0%
CC1(C)CC(=O)c2cc(OCC(=O)NCC3CCCO3)ccc2O1 (stereo not drawn) -1%
COc1ccccc1CN1CC2(CCN(S(=O)(=O)c3ccccc3)CC2)C1 -2.3% [at 9.22 µM]
COc1ccc2[nH]c3cc4c(=O)c5cc(OC)ccc5[nH]c4cc3c(=O)c2c1 1.1% [at 9.22 µM]
Oc1c(C(c2ccccn2)N2CCOCC2)ccc2cccnc12 (stereo not drawn) 1.6%
Cc1ccc(C(c2nnnn2C(C)(C)C)N2CCc3ccccc3C2)cc1 (stereo not drawn) -2.3%
CCOC(=O)C1(C(F)(F)F)N=C(N(C)C)OC(N(C)C)=N1 0%
CCC[C@H]1C(=O)N2C(N(C)C)=Nc3ccc(C)cc3N2C1=O 1.7% [at 20.6 µM]
Cc1cc(N2CCCCC2)nc2ccc(Cc3ccc4nc(N5CCCCC5)cc(C)c4c3)cc12 -2.2% [at 9.22 µM]
CCOCC(=O)Nc1cc(OC)c(Cl)cc1OC 0%
COCc1nc2ccccc2n1Cc1ccccc1Br 2.1%
O=C(NC1CCCCC1)n1c(=O)oc2cc(S(=O)(=O)N3CCCCC3)ccc21 -7.3%
COCCn1c(=O)c(-c2cccs2)nc2cncnc21 2.3% [at 9.22 µM]
O=C(COC(=O)c1ccc2c(c1)OCCO2)NCc1ccccc1 1.1%
Cc1ccccc1-c1nc(N(C)Cc2ccco2)c2ccccc2n1 -2.9% [at 9.22 µM]
COCCn1c(=O)c(-c2ccc(OC)cc2)nc2cnc(Oc3cccc(Cl)c3)nc21 -2.7% [at 9.22 µM]
O=c1c(-c2ccc(F)cc2)nc2cnc(N3CCOCC3)nc2n1-c1ccccc1 2.3% [at 9.22 µM]
NC(=O)C1(N2CCCCC2)CCN(C(=O)c2ccc(C#Cc3ccccc3)o2)CC1 0.2%
Nc1ccc(-c2nnc(-c3ccc(-c4ccccc4)cc3)o2)cc1 1.6%
COc1ccc(Cl)cc1NC(=O)C1CC(=O)N(c2ccc(F)cc2)C1 (stereo not drawn) 0%
CC1C(c2ccccc2)=[N+]([O-])C2(CCCC2)N1O (stereo not drawn) 5%
S=c1c2[nH]cnc2ncn1CCSc1ncnc2nc[nH]c12 3.4% [at 9.22 µM]
CN1CCN(c2ncncc2-c2ccc(C(=O)N(C)C)cc2)CC1 -2.3% [at 9.22 µM]
CCCCCNC(=O)Cc1ccc(OC)cc1 3.3%
COC(=O)c1ccc(CSc2nncn2C)cc1 15.3%
CC(C)(C)NC(=O)NC(=O)COC(=O)Cn1c(C(F)(F)F)nc2ccccc21 -1.3%
CC(C)[C@H](CO)Nc1nc(Nc2cc(N)cc(Cl)c2)c2ncn(C(C)C)c2n1 -2.5%
C[C@@H](N)[C@@H](C)Cc1ccccc1 0% [at 9.22 µM]
Cc1cc(NC(=O)CCC(=O)N(c2ccccc2)C(C(=O)NC2CCCC2)c2ccncc2)no1 (stereo not drawn) 1%
COc1ccc(C(=O)N2CCC3(CCCN(C(c4ccccc4)c4ccccc4)C3)CC2)cc1 -2.3% [at 9.22 µM]
COc1ccc(-c2cc(C(F)(F)F)n3nc(C(=O)N4CCOCC4)c(Cl)c3n2)cc1 0%
O=C(CS(=O)(=O)c1cn(Cc2cccc(F)c2)c2ccccc12)N1CCCCC1 2.3%
O=C(O)c1ccc(COc2c(F)c(F)cc(F)c2F)o1 -2.7%
Cc1ccc(Oc2nc3ccccc3n3c(C)nnc23)cc1 0.5%
CCC(c1nnnn1C1CCCC1)N1CCN(C(=O)c2ccco2)CC1 (stereo not drawn) -2.3%
O=C(COc1ccc(F)cc1)N(CC1=CCS(=O)(=O)C1)c1ccccc1 -2.7%
Cc1ccc(S(=O)(=O)N2CCC(C(=O)N[C@@H](C)C(=O)NCCc3ccccc3)CC2)cc1 0.4%
O=C(N1CCOCC1)N1CCOCC1 0.3%
CC(C)Cc1nc(N2CCOCC2)c(C#N)c2c1CCC2 -2.2% [at 20.6 µM]
CCCCCCCCCCCC(=O)O[C@H](CC(=O)O)C[N+](C)(C)C 1.4%
Cc1noc(C)c1-c1nc(Nc2ccccc2)c2ccccc2n1 -2.9% [at 9.22 µM]
O=C(O)c1nn(-c2ccc(Cl)cc2)c2c1C(=O)c1ccccc1C2=O 4.5% [at 9.22 µM]
Fc1ccccc1OCCCCn1cncn1 0%
O=[n+]1c2c(n([O-])c3cc(Br)ccc31)CCC2 5.1%
COC(=O)[C@H]1[C@H]2C[C@H]3c4[nH]c5ccccc5c4CCN3C[C@@H]2CC[C@@H]1O
CCOC(=O)c1cc2occc2n1CC(=O)N1CCN(C(=O)c2ccco2)CC1 2.3%
Cc1cc2c(cc1C)NC1=C(N2)O[C@H](c2c[nH]c3ccc(COc4ccccc4)cc23)C1=O 2.2% [at 9.22 µM]
NC(=NC(=O)c1ccccc1)C1=C(O)CCC1=O -3.4%
COc1ccc(-n2c(SC)nc(O)cc2=O)cc1 0%
O=C(CSc1ncccn1)NC(=O)NCc1ccccc1 -1.4%
NCCCNCCCCN(CCCN)/[N+]([O-])=N/O -1.4%
Cn1cccc1C(=O)N1CCC[C@@]2(CCN(Cc3nccs3)C2)C1 4.6% [at 9.22 µM]
COCCn1c(=O)c(-c2ccccc2)nc2cnc(N3CCOCC3)nc21 -2.7% [at 9.22 µM]
Cn1c(=NC(=O)CSCC(=O)N2CCOCC2)sc2ccccc21 0.2%
Cc1ccc2[nH]c(=O)c(COC(=O)c3ccccn3)cc2c1 0%
CCOC(=O)c1[nH]c2ccc(C)cc2c1N=C(C)N(C)C 3%
Cc1cc(C(=O)CC#N)c(C)n1CC(F)(F)F 1.2%
Cc1ccc(NC(=O)c2cccc(N(C)C)c2)cc1NC(=O)c1ccc(O)cc1 -0.4%
CCON=C1C(C)(C)C(C)(C)C(C)(C)C1(C)C 6.6% [at 9.22 µM]
Cc1ccc(S(=O)(=O)N(C)CC(=O)N2CCc3ccccc32)cc1 2.4%
COc1cccc(-c2cc(NCCc3c[nH]c4ccc(OC)cc34)ncn2)c1 5.1% [at 9.22 µM]
CC(C)c1ccc2c(c1)c(SC(C)(C)C)c(CC(C)(C)C(=O)O)n2Cc1ccc(Cl)cc1
C#CCCCCCCCCCCCCCCCC(=O)O 2.4%
N#CCCn1c(=O)c(-c2cc(F)cc(F)c2)nc2cnc(Oc3ccccc3)nc21 -4.9% [at 9.22 µM]
CCOc1cccc(NC(=O)CC#N)c1 3.4%
O=C1c2ccccc2C(Nc2ccc3c(c2)OCCO3)N1Cc1ccco1 (stereo not drawn) -3.4%
CCNCCCNCCCNCCCNCC -0.4%
N#CC1=C(SCc2ccccc2)NC(=O)C(C#N)C12CCCC2 (stereo not drawn) 3.3%
O=C(c1cccc(F)c1)N1CCC2(CC1)CCN(c1ccccc1)CC2 -1.6% [at 9.22 µM]
COc1ccc(OCC(=O)OCC(=O)Nc2ccc(S(=O)(=O)N3CCCCC3)cc2)cc1 4.8%
O=S(=O)(O)c1ccc(O)c2ncccc12.O=S(=O)(O)c1ccc(O)c2ncccc12.[Zn] 2.3% [at 9.22 µM]
Cc1cccc(CNc2ccnc(-c3cccnc3)n2)c1 0% [at 9.22 µM]
N#CCCN1CCN(S(=O)(=O)c2ccc(S(=O)(=O)NC3CCCCC3)cc2)CC1 -2.3%
Cc1ccc(-c2nn(CC(C)(C)C)c3ncnc(N)c23)cc1 3.8%
CCn1c(Cc2ccccc2)nnc1SCC(=O)Nc1ccccc1 -1.7%
CCc1c(C)[nH]c(=S)c(C#N)c1C -0.6%
COc1ccc(C)cc1NC(=O)CSc1nc(SC)ns1 6.4%
CN(C)c1cc[n+](Cc2ccccc2)cc1 2.3%
Nc1nnc(C2CCCC2)s1 0%
CN(c1nc2ccccc2n2c(-c3ccco3)nnc12)S(=O)(=O)c1ccccc1 -2.6%
CN1CCN(CC(O)COCc2ccc3c(c2)OCO3)CC1 (stereo not drawn) -0.1%
